Measurements: PubChem BioAssay (EPA / NIEHS)
The source made the active and inactive calls. How the source made its calls: active means hit-call score of the fitted dose curve at least 0.9, where 1 is the maximum; inactive means score below 0.9.

What was measured:
Conditions in all cases: mRNA level, 48 h; actives raise or lower the signal
[1] = read-out: Cyclin Dependent Kinase Inhibitor 1A (CDKN1A), CDKN1A (gene 1026); assay: LTEA_HepaRG_CDKN1A: Life Technologies and Expression Analysis (LTEA) Assay for Cyclin Dependent Kinase Inhibitor 1A (CDKN1A) using HepaRG (AID 2283450)
Summary of the method: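 Gain or loss of CDKN1A transcript is scored by bidirectional fitting against 0.5% DMSO vehicle. Human HepaRG cultures receive chemicals for 48 h across an 8-point series peaking at 100 uM; expression comes from qRT-PCR.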

[2] = read-out: Cyclin D1 (CCND1), CCND1 (gene 595); assay: LTEA_HepaRG_CCND1: Life Technologies and Expression Analysis (LTEA) Assay for Cyclin D1 (CCND1) using HepaRG (AID 2283451);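 on AC50: TaqMan qRT-PCR transcript level normalised to ACTB GAPDH and POLR2A housekeeping genes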
Summary of the method: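 Expression change is measured by qRT-PCR in HepaRG cells after 48 h treatment across eight concentrations topping at 100 uM, with duplicate wells and DMSO (0.5%) serving as baseline for bidirectional fitting.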

[3] = read-out: catalase (CAT), CAT (gene 847); assay: LTEA_HepaRG_CAT: Life Technologies and Expression Analysis (LTEA) Assay for catalase (CAT) using HepaRG (AID 2283452);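 on AC50: TaqMan qRT-PCR signal normalized to ACTB GAPDH and POLR2A housekeeping genes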
Summary of the method: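 HepaRG cells in serum-free induction medium, 0.5% DMSO vehicle, exposed 48 h in duplicate over 8 half-log concentrations from 100 uM. CAT mRNA measured by qRT-PCR, normalized to ACTB, GAPDH, POLR2A; bidirectional fit versus DMSO.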

[4] = read-out: flavin-containing dimethylaniline monooxygenases 3 (FMO3), FMO3 (gene 2328); assay: LTEA_HepaRG_FMO3: Life Technologies and Expression Analysis (LTEA) Assay for flavin-containing dimethylaniline monooxygenases 3 (FMO3) using HepaRG (AID 2283453)
Summary of the method: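 Differentiated HepaRG cells in serum-free induction medium, exposed 48 h in duplicate to 8 half-log concentrations up to 100 uM in 0.5% DMSO. FMO3 mRNA by qRT-PCR, normalized to ACTB, GAPDH, POLR2A; bidirectional fit vs DMSO.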

[5] = read-out: Cytochrome P450 (CYP1A1), CYP1A1 (gene 1543); assay: LTEA_HepaRG_CYP1A1: Life Technologies and Expression Analysis (LTEA) Assay for Cytochrome P450 (CYP1A1) using HepaRG (AID 2283454)
Summary of the method: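 Using HepaRG cultures with 0.5% DMSO as vehicle, eight-concentration exposures (max 100 uM) lasted 48 h. Transcript levels were measured by TaqMan qRT-PCR and normalized to ACTB, GAPDH and POLR2A.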

[6] = read-out: CFLAR gene, CFLAR (gene 8837); assay: LTEA_HepaRG_CFLAR: Life Technologies and Expression Analysis (LTEA) Assay for CFLAR gene using HepaRG (AID 2283455)
Summary of the method: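 Differentiated HepaRG cells in serum-free induction medium were exposed 48 h in duplicate to eight half-log concentrations up to 100 uM in 0.5% DMSO; mRNA measured by TaqMan qRT-PCR, normalized to ACTB, GAPDH, POLR2A; bidirectional fitting versus DMSO.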

[7] = read-out: Forkhead box O1 (FOXO1), FOXO1 (gene 2308); assay: LTEA_HepaRG_FOXO1: Life Technologies and Expression Analysis (LTEA) Assay for Forkhead box O1 (FOXO1) using HepaRG (AID 2283456)
Summary of the method: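 Differentiated HepaRG cells, in serum-free induction medium with 0.5% DMSO, exposed 48 h in duplicate to 8-point half-log series from 100 uM. FOXO1 mRNA measured by TaqMan qRT-PCR, normalized to ACTB, GAPDH, POLR2A; bidirectional fit versus DMSO.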

[8] = read-out: growth arrest and DNA damage 45 (GADD45A), GADD45A (gene 1647); assay: LTEA_HepaRG_GADD45A: Life Technologies and Expression Analysis (LTEA) Assay for growth arrest and DNA damage 45 (GADD45A) using HepaRG (AID 2283458)
Summary of the method: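 Differentiated HepaRG cells exposed 48 h in serum-free induction medium to 8 concentrations, top 100 uM in half-log steps, 0.5% DMSO. GADD45A mRNA quantified by qRT-PCR, normalized to ACTB, GAPDH and POLR2A; bidirectional fit versus DMSO.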

[9] = read-out: Forkhead box O3 (FOXO3), FOXO3 (gene 2309); assay: LTEA_HepaRG_FOXO3: Life Technologies and Expression Analysis (LTEA) Assay for Forkhead box O3 (FOXO3) using HepaRG (AID 2283459)
Summary of the method: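 Differentiated human HepaRG cells, 48 h post-plating, exposed in duplicate for 48 h in serum-free induction medium; 8-point half-log series from 100 uM in 0.5% DMSO. FOXO3 mRNA by TaqMan qRT-PCR, normalized to ACTB/GAPDH/POLR2A; bidirectional fit versus DMSO.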

[10] = read-out: ABC Transporter (ABCB1), ABCB1 (gene 5243); assay: LTEA_HepaRG_ABCB1: Life Technologies and Expression Analysis (LTEA) Assay for ABC Transporter (ABCB1) using HepaRG (AID 2283460)
Summary of the method: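 HepaRG cells exposed in duplicate for 48 h in serum-free induction medium to eight half-log concentrations up to 100 uM in 0.5% DMSO. ABCB1 mRNA quantified by qRT-PCR, normalised to ACTB, GAPDH and POLR2A; fitted bidirectionally versus DMSO.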

[11] = read-out: growth arrest and DNA damage 45 (GADD45B), GADD45B (gene 4616); assay: LTEA_HepaRG_GADD45B: Life Technologies and Expression Analysis (LTEA) Assay for growth arrest and DNA damage 45 (GADD45B) using HepaRG (AID 2283461)
Summary of the method: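 Human HepaRG monolayers receive chemicals for 48 h at eight half-log concentrations, highest 100 uM, in 0.5% DMSO. Expression is measured by TaqMan qRT-PCR and normalized to ACTB, GAPDH and POLR2A.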

[12] = read-out: ABC Transporter (ABCC3), ABCC3 (gene 8714); assay: LTEA_HepaRG_ABCC3: Life Technologies and Expression Analysis (LTEA) Assay for ABC Transporter (ABCC3) using HepaRG (AID 2283462)
Summary of the method: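 Transcriptional change of ABCC3 in HepaRG after 48 h treatment, determined by qRT-PCR normalized to endogenous controls. Concentrations spanned eight half-log steps to 100 uM in 0.5% DMSO.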

[13] = read-out: ABC Transporter (ABCB11), ABCB11 (gene 8647); assay: LTEA_HepaRG_ABCB11: Life Technologies and Expression Analysis (LTEA) Assay for ABC Transporter (ABCB11) using HepaRG (AID 2283463)
Summary of the method: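 Differentiated human HepaRG cells in serum-free induction medium, dosed in duplicate for 48 h. Eight-point half-log series from 100 uM in 0.5% DMSO; ABCB11 mRNA by qRT-PCR, normalized to ACTB, GAPDH, POLR2A, fitted bidirectionally versus DMSO.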

[14] = read-out: ABC Transporter (ABCC2), ABCC2 (gene 1244); assay: LTEA_HepaRG_ABCC2: Life Technologies and Expression Analysis (LTEA) Assay for ABC Transporter (ABCC2) using HepaRG (AID 2283464)
Summary of the method: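 After plating and 48 h culture, HepaRG medium is replaced with serum-free induction medium and chemicals are added (8 concentrations, max 100 uM, 0.5% DMSO) for 48 h. Total RNA then undergoes qRT-PCR for ABCC2 with housekeeping normalization.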

[15] = read-out: Broad substrate specificity ATP-binding cassette transporter ABCG2 (Homo sapiens) (UniProt Q9UNQ0); assay: LTEA_HepaRG_ABCG2: Life Technologies and Expression Analysis (LTEA) Assay for ABC Transporter (ABCG2) using HepaRG (AID 2283465)
Summary of the method: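 Differentiated HepaRG cells were exposed for 48 h in serum-free induction medium to 8 half-log concentrations, top 100 uM, in 0.5% DMSO. ABCG2 mRNA was measured by qRT-PCR, normalized to ACTB, GAPDH and POLR2A, with bidirectional fitting versus DMSO.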

[16] = read-out: Peroxisomal acyl-coenzyme A oxidase 1 (ACOX1) gene, ACOX1 (gene 51); assay: LTEA_HepaRG_ACOX1: Life Technologies and Expression Analysis (LTEA) Assay for Peroxisomal acyl-coenzyme A oxidase 1 (ACOX1) gene using HepaRG (AID 2283467)
Summary of the method: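 HepaRG cells, plated 48 h then switched to serum-free induction medium, were exposed in duplicate for 48 h to 8-point half-log concentrations up to 100 uM in 0.5% DMSO. ACOX1 mRNA was measured by qRT-PCR, normalized to ACTB/GAPDH/POLR2A, and fitted bidirectionally versus DMSO.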

[17] = read-out: Alkaline Phosphatase, Placental (ALPP) gene, ALPP (gene 250); assay: LTEA_HepaRG_ALPP: Life Technologies and Expression Analysis (LTEA) Assay for Alkaline Phosphatase, Placental (ALPP) gene using HepaRG (AID 2283468)
Summary of the method: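 Using human liver HepaRG cells, chemicals are tested in duplicate over 48 h at half-log concentrations topping at 100 uM; phenobarbital 1 mM serves as induction control. ALPP mRNA change by qRT-PCR, bidirectional fit against vehicle.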

[18] = read-out: ATP-citrate lyase (ACLY), ACLY (gene 47); assay: LTEA_HepaRG_ACLY: Life Technologies and Expression Analysis (LTEA) Assay for ATP-citrate lyase (ACLY) using HepaRG (AID 2283466)
Summary of the method: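 Differentiated HepaRG cells exposed 48 h in serum-free induction medium to eight half-log concentrations up to 100 uM in 0.5% DMSO, duplicates. Transcript measured by Fluidigm TaqMan qRT-PCR, normalized to ACTB, GAPDH, POLR2A; bidirectional fit versus DMSO.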

Measured: AC50

Chain of Broad substrate specificity ATP-binding cassette transporter ABCG2 (Homo sapiens) (Q9UNQ0 whole entry, looked up): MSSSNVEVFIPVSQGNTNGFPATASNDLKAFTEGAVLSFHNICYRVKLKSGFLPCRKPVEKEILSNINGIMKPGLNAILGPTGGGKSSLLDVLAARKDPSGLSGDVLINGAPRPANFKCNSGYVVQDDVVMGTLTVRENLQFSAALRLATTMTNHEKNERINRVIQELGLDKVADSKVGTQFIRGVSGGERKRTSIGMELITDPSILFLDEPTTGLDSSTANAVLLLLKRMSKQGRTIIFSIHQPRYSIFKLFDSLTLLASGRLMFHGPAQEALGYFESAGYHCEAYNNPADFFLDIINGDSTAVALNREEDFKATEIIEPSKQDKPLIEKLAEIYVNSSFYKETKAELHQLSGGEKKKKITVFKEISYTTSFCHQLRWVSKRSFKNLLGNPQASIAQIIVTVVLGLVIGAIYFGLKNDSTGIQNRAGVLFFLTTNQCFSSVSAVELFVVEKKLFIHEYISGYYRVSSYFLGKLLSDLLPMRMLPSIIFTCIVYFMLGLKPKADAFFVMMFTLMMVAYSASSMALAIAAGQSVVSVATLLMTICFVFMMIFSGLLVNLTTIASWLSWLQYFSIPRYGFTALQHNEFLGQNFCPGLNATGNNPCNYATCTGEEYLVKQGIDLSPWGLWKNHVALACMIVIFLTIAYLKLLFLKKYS

CCCCC(C#N)(Cn1cncn1)c1ccc(Cl)cc1 (centres undefined)
active: [1] 50 µM | [5] 27.1 µM | [10] 13.1 µM | [13] 91.7 µM | [15] 4.77 µM
not listed: [18]
inactive: all other assays above

CN=C=S
not listed: [6] | [18]
inactive: all other assays above

CC(C)=CC1C(C(=O)OCc2coc(Cc3ccccc3)c2)C1(C)C (centres undefined)
active: [5] 60.8 µM | [10] 29.3 µM | [13] 50 µM | [14] 50 µM
not listed: [6] | [17]
inactive: all other assays above

OC(c1ccc(Cl)cc1)(c1ccc(Cl)cc1)C(Cl)(Cl)Cl
active: [1] 83.7 µM | [3] 71.2 µM | [5] 11.9 µM | [7] 79.5 µM | [13] 72.4 µM | [15] 50 µM | [16] 50 µM
not listed: [4] | [6] | [17]
inactive: all other assays above

Clc1cccc(C(Cl)(Cl)Cl)n1
active: [8] 89.4 µM
not listed: [6]
inactive: all other assays above

O=P(O)(O)CCCl
active: [1] 0.373 µM | [2] 0.261 µM
not listed: [6] | [17]
inactive: all other assays above

C=CCOC(=O)C(C)(C)OC(=O)c1cc(-n2c(=O)cc(C(F)(F)F)n(C)c2=O)ccc1Cl
not listed: [6] | [18]
inactive: all other assays above

Clc1nc(Cl)nc(Nc2ccccc2Cl)n1
active: [5] 25.5 µM
not listed: [6] | [17]
inactive: all other assays above
